Article PMC7862700, “An all-to-all approach to the identification of sequence-specific readers for epigenetic DNA modifications on cytosine”

How the values were obtained:
Assay in all cases: DAPPL (digital affinity profiling via proximity ligation, sequencing); 10 mM Tris-HCl pH 7.5, 50 mM NaCl, 1 mM DTT, 4% glycerol, room temperature, 30 min; GST-TFs on glutathione beads, 16-mer random dsDNA library, 0.1% formaldehyde crosslink after washing; high values mean tight binding
Settings in all cases: protein: recombinant; tags: N-terminal GST; dsDNA, one strand shown
ERG = molecular target: T1, ERG (Homo sapiens, UniProt P11308 1-479)
T1 sequence: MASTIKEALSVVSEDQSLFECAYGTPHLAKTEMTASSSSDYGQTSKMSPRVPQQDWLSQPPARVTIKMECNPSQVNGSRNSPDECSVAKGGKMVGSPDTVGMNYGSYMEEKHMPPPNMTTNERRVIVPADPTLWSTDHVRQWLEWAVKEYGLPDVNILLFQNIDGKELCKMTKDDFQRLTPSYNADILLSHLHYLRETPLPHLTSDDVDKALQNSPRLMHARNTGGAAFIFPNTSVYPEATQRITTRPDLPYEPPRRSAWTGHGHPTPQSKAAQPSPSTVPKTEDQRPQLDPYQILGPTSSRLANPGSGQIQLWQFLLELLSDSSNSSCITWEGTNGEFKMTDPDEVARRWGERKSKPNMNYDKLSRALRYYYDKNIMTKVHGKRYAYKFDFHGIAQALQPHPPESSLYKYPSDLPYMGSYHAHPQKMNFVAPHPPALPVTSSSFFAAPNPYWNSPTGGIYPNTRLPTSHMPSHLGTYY
Outline: (§1)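 GST fusions of human transcription factors were expressed in yeast and captured with glutathione beads. Once given DNA barcodes and pooled alongside a tag-only sample, they were incubated for 30 min at room temperature with 200 nmole of a random double-stranded 16-mer DNA library in Tris/NaCl/DTT/glycerol buffer, then washed, crosslinked (0.1% formaldehyde), proximity-ligated, PCR-amplified and sequenced on an Illumina NextSeq500. The binding signal of each hexamer is its read frequency for a factor divided by its frequency for the tag-only sample.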

ELF1 = ELF1 (Homo sapiens, UniProt P32519 1-619)
ELF1, sequence (P32519 whole entry): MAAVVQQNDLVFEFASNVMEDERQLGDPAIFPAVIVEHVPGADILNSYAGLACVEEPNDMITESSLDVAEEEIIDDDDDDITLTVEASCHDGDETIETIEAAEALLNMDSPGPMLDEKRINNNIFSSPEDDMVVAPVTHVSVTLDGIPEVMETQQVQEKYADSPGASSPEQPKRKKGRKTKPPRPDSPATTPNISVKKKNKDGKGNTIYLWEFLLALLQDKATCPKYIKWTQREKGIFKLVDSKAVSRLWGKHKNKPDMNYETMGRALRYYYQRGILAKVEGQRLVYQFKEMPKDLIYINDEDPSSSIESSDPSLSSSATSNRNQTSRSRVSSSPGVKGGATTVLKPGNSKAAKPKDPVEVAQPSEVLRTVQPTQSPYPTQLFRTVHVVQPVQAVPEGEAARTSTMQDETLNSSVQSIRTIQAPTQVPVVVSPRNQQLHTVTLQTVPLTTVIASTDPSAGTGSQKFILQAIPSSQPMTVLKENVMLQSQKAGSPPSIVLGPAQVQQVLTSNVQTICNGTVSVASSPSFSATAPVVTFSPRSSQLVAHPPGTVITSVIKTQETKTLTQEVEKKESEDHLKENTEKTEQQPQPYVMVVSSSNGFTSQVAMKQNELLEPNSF
Outline: as §1

EHF = molecular target: T2, EHF (Homo sapiens, UniProt Q9NZC4 1-300)
T2 sequence: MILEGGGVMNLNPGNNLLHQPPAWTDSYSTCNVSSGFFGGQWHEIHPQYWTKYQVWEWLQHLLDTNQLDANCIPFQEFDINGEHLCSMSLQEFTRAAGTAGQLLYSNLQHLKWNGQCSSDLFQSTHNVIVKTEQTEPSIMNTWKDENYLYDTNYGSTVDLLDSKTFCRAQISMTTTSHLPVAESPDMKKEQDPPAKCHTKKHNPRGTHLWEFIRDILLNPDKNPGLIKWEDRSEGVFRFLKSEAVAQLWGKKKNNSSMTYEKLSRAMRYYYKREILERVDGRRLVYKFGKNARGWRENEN
Outline: as §1

SPIB = SPIB (Homo sapiens, UniProt Q01892 1-262)
SPIB, sequence (Q01892 whole entry): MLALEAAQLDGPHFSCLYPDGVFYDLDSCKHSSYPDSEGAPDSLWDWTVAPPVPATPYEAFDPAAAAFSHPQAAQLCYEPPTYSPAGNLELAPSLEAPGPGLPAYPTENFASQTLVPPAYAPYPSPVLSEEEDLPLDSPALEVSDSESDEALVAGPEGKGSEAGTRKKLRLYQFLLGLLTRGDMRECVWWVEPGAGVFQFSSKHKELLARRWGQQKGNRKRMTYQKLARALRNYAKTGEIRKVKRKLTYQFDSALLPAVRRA
Outline: as §1

ETV5 = ETV5 (Homo sapiens, UniProt P41161 1-510)
ETV5, sequence (P41161 whole entry): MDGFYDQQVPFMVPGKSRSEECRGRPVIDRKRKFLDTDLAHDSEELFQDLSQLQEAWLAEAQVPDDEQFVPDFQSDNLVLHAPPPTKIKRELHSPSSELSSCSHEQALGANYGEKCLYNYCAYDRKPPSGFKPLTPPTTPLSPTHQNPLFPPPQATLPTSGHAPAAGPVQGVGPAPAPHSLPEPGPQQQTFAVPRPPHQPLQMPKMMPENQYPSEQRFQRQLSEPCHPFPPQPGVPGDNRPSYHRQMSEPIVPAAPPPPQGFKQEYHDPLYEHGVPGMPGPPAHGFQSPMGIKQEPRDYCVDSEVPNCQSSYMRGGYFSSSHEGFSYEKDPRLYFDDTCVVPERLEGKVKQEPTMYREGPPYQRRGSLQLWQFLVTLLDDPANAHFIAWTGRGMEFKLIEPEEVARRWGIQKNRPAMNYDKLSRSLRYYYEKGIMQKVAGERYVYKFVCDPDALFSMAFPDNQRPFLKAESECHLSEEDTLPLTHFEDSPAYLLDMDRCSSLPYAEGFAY
Outline: as §1

ELF3 = molecular target: T3, ELF3 (Homo sapiens, UniProt P78545 1-371)
T3 sequence: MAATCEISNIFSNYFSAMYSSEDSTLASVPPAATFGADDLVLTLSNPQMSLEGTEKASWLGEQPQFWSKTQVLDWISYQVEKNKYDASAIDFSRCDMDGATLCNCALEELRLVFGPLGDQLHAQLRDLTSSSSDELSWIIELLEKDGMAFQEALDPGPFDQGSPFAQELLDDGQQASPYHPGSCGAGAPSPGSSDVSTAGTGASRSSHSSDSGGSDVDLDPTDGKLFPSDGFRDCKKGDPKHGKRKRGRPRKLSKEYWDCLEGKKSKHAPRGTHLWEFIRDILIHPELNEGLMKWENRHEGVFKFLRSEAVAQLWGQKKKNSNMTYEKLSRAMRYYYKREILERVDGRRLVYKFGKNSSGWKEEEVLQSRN
Outline: as §1

ETV1 = ETV1 (Homo sapiens, UniProt P50549 1-477)
ETV1, sequence (P50549 whole entry): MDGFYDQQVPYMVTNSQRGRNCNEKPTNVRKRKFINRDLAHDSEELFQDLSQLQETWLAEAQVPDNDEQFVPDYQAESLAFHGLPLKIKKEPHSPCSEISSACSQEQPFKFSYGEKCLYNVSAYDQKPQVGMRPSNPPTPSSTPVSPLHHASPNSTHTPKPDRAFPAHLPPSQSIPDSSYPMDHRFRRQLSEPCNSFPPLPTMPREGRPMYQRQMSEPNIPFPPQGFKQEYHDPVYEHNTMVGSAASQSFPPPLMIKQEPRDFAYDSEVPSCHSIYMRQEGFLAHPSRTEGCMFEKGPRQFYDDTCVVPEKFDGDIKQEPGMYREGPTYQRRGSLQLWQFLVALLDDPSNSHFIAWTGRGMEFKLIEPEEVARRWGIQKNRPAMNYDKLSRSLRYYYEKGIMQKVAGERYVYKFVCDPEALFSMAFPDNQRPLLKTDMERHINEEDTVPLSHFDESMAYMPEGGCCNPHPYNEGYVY
Outline: as §1

ELK1 = molecular target: T4, ELK1 (Homo sapiens, UniProt P19419 1-428)
T4 sequence: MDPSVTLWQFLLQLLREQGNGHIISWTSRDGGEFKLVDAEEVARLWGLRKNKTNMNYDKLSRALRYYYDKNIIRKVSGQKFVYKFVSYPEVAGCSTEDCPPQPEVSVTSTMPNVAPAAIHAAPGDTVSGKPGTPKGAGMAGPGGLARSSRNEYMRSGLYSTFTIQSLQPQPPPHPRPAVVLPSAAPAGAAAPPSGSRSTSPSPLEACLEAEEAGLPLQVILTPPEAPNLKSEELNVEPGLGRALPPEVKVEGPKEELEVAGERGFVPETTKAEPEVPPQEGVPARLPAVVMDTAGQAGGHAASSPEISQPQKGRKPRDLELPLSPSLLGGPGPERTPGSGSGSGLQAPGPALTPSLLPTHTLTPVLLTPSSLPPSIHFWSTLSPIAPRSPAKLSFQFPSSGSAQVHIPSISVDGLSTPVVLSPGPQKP
Outline: as §1

GABPA = molecular target: T5, GABPA (Homo sapiens, UniProt Q06546 1-454)
T5 sequence: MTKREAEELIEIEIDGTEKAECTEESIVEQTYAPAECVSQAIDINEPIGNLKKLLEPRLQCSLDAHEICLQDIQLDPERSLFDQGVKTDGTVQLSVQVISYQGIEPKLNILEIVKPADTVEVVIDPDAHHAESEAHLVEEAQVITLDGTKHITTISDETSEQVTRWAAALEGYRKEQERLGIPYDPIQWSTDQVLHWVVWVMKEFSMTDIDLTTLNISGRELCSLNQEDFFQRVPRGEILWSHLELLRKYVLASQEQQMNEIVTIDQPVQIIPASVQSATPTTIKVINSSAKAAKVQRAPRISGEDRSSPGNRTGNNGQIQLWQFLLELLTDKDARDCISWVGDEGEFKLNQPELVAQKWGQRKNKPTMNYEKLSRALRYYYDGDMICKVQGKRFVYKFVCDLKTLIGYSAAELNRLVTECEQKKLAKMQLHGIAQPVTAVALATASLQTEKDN
Outline: as §1

ELK3 = molecular target: T6, ELK3 (Homo sapiens, UniProt P41970 1-407)
T6 sequence: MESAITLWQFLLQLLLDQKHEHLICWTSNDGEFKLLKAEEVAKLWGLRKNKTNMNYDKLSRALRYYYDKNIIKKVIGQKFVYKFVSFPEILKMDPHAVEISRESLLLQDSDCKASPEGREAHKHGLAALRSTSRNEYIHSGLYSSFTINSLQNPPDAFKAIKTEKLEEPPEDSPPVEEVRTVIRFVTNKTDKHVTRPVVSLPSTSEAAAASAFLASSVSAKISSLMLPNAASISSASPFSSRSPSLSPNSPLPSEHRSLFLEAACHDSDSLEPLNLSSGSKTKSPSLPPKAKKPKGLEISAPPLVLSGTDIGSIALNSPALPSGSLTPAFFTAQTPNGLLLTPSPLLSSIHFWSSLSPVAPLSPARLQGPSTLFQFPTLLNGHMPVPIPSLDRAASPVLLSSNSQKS
Outline: as §1

SPIC = molecular target: T7, SPIC (Homo sapiens, UniProt Q8N5J4 1-248)
T7 sequence: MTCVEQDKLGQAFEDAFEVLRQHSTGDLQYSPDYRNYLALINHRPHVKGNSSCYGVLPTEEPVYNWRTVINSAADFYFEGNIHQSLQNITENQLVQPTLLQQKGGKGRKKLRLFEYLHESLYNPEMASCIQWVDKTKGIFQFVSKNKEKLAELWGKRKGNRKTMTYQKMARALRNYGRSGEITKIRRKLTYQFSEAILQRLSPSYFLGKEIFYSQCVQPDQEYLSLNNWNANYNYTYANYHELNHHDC
Outline: as §1

ELF4 = ELF4 (Homo sapiens, UniProt Q99607 1-663)
ELF4, sequence (Q99607 whole entry): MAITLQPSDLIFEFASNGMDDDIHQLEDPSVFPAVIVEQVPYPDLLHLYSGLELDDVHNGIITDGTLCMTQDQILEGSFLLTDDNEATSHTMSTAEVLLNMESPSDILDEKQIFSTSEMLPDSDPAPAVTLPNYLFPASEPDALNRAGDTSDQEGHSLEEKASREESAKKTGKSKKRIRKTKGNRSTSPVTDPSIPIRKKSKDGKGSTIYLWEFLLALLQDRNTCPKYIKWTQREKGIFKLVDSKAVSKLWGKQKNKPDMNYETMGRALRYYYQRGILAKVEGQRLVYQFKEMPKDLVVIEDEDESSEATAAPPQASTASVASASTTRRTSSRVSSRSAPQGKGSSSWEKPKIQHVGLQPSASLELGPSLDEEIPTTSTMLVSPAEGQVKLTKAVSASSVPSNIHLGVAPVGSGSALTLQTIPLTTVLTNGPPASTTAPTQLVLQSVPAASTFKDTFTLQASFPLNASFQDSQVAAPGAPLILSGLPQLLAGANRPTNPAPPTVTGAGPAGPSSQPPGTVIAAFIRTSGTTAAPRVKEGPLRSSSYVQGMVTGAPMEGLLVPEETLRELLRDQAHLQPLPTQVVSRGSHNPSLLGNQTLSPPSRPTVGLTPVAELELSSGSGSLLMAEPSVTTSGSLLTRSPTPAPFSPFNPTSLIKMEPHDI
Outline: as §1

ELK4 = molecular target: T8, ELK4 (Homo sapiens, UniProt P28324-2 1-405)
T8 sequence: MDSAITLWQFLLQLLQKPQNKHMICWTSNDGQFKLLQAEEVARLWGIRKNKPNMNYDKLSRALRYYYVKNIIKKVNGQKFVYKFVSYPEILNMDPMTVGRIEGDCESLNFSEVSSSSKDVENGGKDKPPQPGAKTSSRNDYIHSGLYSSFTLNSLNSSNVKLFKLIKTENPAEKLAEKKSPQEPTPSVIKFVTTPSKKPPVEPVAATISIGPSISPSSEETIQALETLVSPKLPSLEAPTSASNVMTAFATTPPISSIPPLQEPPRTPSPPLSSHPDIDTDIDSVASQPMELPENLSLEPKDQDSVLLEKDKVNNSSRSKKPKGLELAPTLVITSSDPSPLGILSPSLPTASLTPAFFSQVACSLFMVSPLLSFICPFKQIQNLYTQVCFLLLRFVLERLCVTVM
Outline: as §1

ETS2 = molecular target: T9, ETS2 (Homo sapiens, UniProt P15036 1-469)
T9 sequence: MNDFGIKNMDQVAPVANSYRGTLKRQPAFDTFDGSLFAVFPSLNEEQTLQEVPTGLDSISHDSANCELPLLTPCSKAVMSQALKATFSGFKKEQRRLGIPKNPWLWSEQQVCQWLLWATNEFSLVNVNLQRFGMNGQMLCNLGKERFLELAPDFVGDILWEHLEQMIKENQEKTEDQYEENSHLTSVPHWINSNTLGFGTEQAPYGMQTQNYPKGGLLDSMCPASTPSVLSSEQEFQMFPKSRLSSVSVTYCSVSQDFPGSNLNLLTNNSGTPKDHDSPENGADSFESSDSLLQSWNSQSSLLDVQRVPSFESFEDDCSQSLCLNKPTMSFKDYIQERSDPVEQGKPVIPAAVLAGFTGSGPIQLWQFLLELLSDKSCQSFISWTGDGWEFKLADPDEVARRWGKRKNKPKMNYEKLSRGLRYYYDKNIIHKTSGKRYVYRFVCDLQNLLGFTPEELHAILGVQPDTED
Outline: as §1

SPDEF = molecular target: T10, SPDEF (Homo sapiens, UniProt O95238 1-335)
T10 sequence: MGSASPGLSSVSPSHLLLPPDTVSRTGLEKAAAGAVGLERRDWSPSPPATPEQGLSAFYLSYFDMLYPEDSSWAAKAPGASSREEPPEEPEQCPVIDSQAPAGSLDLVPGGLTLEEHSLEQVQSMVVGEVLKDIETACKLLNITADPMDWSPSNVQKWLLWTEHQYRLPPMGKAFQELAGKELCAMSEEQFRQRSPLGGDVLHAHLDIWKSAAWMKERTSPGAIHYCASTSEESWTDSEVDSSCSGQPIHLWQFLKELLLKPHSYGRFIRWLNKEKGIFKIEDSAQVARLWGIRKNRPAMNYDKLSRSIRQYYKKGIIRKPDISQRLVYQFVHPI
Outline: as §1

ETV7 = molecular target: T11, ETV7 (Homo sapiens, UniProt Q9Y603 1-341)
T11 sequence: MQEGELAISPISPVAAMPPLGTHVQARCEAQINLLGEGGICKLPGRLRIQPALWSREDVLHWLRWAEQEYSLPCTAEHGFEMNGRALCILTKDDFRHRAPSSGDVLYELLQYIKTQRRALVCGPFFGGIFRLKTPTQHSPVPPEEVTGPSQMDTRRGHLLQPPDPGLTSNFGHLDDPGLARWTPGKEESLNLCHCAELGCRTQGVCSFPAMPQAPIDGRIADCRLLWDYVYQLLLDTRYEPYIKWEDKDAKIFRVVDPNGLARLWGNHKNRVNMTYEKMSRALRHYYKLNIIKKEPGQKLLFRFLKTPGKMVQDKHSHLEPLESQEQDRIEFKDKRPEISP
Outline: as §1

ETV3 = molecular target: T12, ETV3 (Homo sapiens, UniProt P41162-2 1-143)
T12 sequence: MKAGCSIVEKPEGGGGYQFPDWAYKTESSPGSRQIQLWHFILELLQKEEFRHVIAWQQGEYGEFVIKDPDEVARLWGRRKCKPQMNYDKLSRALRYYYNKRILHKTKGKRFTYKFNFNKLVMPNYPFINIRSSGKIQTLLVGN
Outline: as §1

ETV6 = ETV6 (Homo sapiens, UniProt P41212 1-452)
ETV6, sequence (P41212 whole entry): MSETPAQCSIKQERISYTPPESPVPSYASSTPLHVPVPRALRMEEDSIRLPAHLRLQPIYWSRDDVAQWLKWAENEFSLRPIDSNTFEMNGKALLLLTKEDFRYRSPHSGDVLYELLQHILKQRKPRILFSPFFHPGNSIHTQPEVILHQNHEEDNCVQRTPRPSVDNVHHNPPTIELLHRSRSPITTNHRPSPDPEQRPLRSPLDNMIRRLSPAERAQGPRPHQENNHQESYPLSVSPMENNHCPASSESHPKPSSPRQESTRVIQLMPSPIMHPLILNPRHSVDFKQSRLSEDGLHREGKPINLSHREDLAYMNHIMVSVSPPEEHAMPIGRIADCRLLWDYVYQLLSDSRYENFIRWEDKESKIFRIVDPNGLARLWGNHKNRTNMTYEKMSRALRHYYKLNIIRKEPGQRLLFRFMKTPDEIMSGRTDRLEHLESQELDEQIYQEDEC
Outline: as §1

TGGAAC was tested, and the binding signal (ERG) was 1.02 fold enrichment (6-mer frequency, TF over GST control), the binding signal (ELF1) was 1 fold enrichment (6-mer frequency, TF over GST control) and the binding signal (EHF) was 1.04 fold enrichment (6-mer frequency, TF over GST control). The binding signal (SPIB) was 1.04 fold enrichment (6-mer frequency, TF over GST control), the binding signal (ETV5) was 1.05 fold enrichment (6-mer frequency, TF over GST control) and the binding signal (ELF3) was 1.05 fold enrichment (6-mer frequency, TF over GST control). For the same sequence, the binding signal (ETV1) was 1.04 fold enrichment (6-mer frequency, TF over GST control).
With GAAGCC the binding signal (ELK1) was 1.06 fold enrichment (6-mer frequency, TF over GST control), the binding signal (GABPA) was 1 fold enrichment (6-mer frequency, TF over GST control) and the binding signal (ERG) was 1.08 fold enrichment (6-mer frequency, TF over GST control). For the same sequence, the binding signal (ELK3) was 1.05 fold enrichment (6-mer frequency, TF over GST control), the binding signal (ETV5) was 1.07 fold enrichment (6-mer frequency, TF over GST control) and the binding signal (SPIC) was 1 fold enrichment (6-mer frequency, TF over GST control). The binding signal (ELF4) was 1.04 fold enrichment (6-mer frequency, TF over GST control), the binding signal (ELK4) was 1.01 fold enrichment (6-mer frequency, TF over GST control) and the binding signal (ETV1) was 1.04 fold enrichment (6-mer frequency, TF over GST control). The binding signal (ETS2) was 1.01 fold enrichment (6-mer frequency, TF over GST control), the binding signal (SPDEF) was 1.01 fold enrichment (6-mer frequency, TF over GST control) and the binding signal (ETV7) was 1.12 fold enrichment (6-mer frequency, TF over GST control). For the same sequence, the binding signal (ETV3) was 1 fold enrichment (6-mer frequency, TF over GST control) and the binding signal (ETV6) was 1.09 fold enrichment (6-mer frequency, TF over GST control).
